Experimental findings from PubChem BioAssay (NCATS) are described below.

A short description of assay [1]: Primary qHTS for inhibitors of nuclear receptor binding SET domain protein 2 (NSD2) in an isogenic RCH-ACV NSD2 p.E1099K mutant (9B) (AID 1645876). Further: nearly all actives have a fitted effect of over 70% in size. Further: potency means the concentration at half of the fitted maximal effect. A general note: Quantitative high-throughput screening tests each substance at several concentrations.
Assay [2] is described as follows: Primary qHTS for inhibitors of nuclear receptor binding SET domain protein 2 (NSD2) in an RCH-ACV wild type WT cells (2C) (AID 1645877). Further: nearly all actives have a fitted effect of over 70% in size. Further: potency means the concentration at half of the fitted maximal effect.
The target in assay [3] is Glutathione peroxidase 1 (Homo sapiens) (UniProt P07203). As to the kind of experiment: Primary qHTS Assay for Inhibitors of Recombinant Selenoprotein Glutathione Peroxidase 1 (GPX1) (AID 1845191). Further: nearly all actives have a fitted effect of over 65% in size. In outline: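 10 nM GPX1 + cpd, 30 min RT; start w/ 1 mM GSH, 0.5 mM cumene hydroperoxide, 0.5 mM NADPH, 100 nM GR, 0.01% BSA; buffer 50 mM Tris-HCl pH 7.5, 2 mM EDTA, 150 mM NaCl; Fl 340/450, 0 & 15 min.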
Chain of Glutathione peroxidase 1 (Homo sapiens) (P07203 whole entry, looked up): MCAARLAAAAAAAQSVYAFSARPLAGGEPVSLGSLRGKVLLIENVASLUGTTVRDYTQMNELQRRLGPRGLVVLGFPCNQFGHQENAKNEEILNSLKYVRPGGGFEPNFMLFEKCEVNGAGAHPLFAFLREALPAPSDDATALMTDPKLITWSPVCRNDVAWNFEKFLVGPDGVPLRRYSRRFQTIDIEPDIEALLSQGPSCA

Assay [4] addresses Phospholipid hydroperoxide glutathione peroxidase GPX4 (Homo sapiens) (UniProt P36969). Description: Primary qHTS Assay for Inhibitors of Recombinant Selenoprotein Glutathione Peroxidase 4 (GPX4) (AID 1845192). Further: nearly all actives have a fitted effect of over 65% in size. Further: potency means the concentration at half of the fitted maximal effect. On activity change, negative = inhibition: on the % scale 0 is the no-effect control and ±100 the full control effect. In outline: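 NADPH consumption, followed by fluorescence at 340/450 nm between 0 and 15 min, reports GPX4 activity via coupled glutathione reductase (100 nM). Enzyme 200 nM was pre-exposed to compound 30 min; 0.5 mM cumene hydroperoxide and 1 mM GSH served as substrates.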

Assay [5] is described as follows: qHTS drug screen for cell cycle checkpoint inhibitors in PARPi-resistant BRCA-mutant ovarian cancer cell lines. (AID 1963452; calls by dose curve; further: potency means the concentration at half of the fitted maximal effect). The note with it: PEO1/OlaR viability, CellTiter-Glo luminescence, 96 h; for Z-AUC: stronger effect = lower value. In outline:
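PEO1, PEO4 and PEO1/OlaR ovarian cancer cells, 600 per well, exposed 96 h at 37C to a dilution series. Viability read by CellTiter-Glo luminescence, normalized to DMSO and empty wells; activity summarized as Z-AUC.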

Assay [6] concerns the target Tyrosine-protein kinase Yes (Homo sapiens) (UniProt P07947). Description: qHTS for small molecule inhibitors of Yes1 kinase: Primary Screen (AID 686947).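 Further: plate controls were DMSO with enzyme for no effect and no-enzyme DMSO wells for full effect; nearly all actives have a fitted effect of over 60% in size.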 In outline: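 Yes1 (4 nM) preincubated 20 min with compound, then 60 min room-temperature reaction with 0.1 mM ATP and 0.3 mg/mL poly(E4Y) in pH 7.5 Tris, 10 mM MgCl2. ADP measured by ADP-Glo luminescence, normalised to enzyme/no-enzyme controls.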

A short description of assay [7]: qHTS for small molecule inhibitors of Yes1 kinase: Counter Assay (AID 686950).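 Further: no kinase present so only ADP-Glo detection of a fixed ADP amount is tested; luminescence from ADP-Glo reporting ADP in a fixed ATP and ADP mixture; 0% = DMSO wells with ATP plus ADP and -100% = ATP-only wells without ADP.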 In outline: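 Luminescence read-out from ADP-Glo quantifies a fixed ADP amount (0.02 mM ADP with 0.08 mM ATP) after 60 min at room temperature; signal is normalized between DMSO wells with ATP/ADP and with 0.1 mM ATP alone.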
In assay [8] the target is Catechol O-methyltransferase (Homo sapiens) (UniProt P21964). Description: Confirmatory Screen for Target Class Profiling of Small Molecule Inhibitors of Methyltransferases (AID 1745852; calls by dose curve; further: potency means the concentration at half of the fitted maximal effect). The note with it: MTase-Glo luminescence, SAH detection, recombinant enzyme; measured here: COMT max response; stronger effect = lower value.
Chain of Catechol O-methyltransferase (Homo sapiens) (P21964 whole entry, looked up): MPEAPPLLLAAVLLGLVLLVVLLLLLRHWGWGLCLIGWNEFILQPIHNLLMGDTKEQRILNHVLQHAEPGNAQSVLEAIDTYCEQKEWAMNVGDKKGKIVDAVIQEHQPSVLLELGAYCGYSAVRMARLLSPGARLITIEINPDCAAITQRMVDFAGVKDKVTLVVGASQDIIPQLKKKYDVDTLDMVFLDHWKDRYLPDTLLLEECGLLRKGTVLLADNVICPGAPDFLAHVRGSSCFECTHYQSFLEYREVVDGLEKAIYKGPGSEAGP
Assay [9] addresses Guanidinoacetate N-methyltransferase (Homo sapiens) (UniProt Q14353). The assay is described as above. The note with it: MTase-Glo luminescence, SAH detection, recombinant enzyme; activity change, negative = inhibition: at 57.3 µM (top of the series) unless noted.
Assay [10] deals with Nicotinamide N-methyltransferase (Homo sapiens) (UniProt P40261). The description is as above. The conditions noted are these: MTase-Glo luminescence, SAH detection, recombinant enzyme; measured here: NNMT max response; stronger effect = lower value.
Chain of Nicotinamide N-methyltransferase (Homo sapiens) (P40261 whole entry, looked up): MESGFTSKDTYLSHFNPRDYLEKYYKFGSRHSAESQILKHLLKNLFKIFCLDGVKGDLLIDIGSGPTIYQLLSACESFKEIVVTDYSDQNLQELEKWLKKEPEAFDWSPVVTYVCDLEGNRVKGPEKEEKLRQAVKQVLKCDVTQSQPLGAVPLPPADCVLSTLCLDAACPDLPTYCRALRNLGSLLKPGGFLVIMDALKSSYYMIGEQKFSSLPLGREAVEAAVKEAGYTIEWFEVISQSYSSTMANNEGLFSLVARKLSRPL
Assay [11] has as its target Phenylethanolamine N-methyltransferase (Homo sapiens) (UniProt P11086). The assay is described as above. The note with it: MTase-Glo luminescence, SAH detection, recombinant enzyme; measured here: PNMT max response; stronger effect = lower value.
The mark [12] stands for this setting: measured here: PEO1 parental Z-AUC.

Records with an inconclusive call do not appear. Active and inactive are the calls of the source. Unless noted, the call rests on the fitted dose curve; in most records, active means well fitted curve in the direction sought with a large enough effect; inconclusive means small, poorly fitted or top-dose-only effect, or another doubt; inactive means no such curve, though single readings can be large; an effect the other way counts as inactive or inconclusive.

Chain of Phospholipid hydroperoxide glutathione peroxidase GPX4 (Homo sapiens) (P36969 whole entry, looked up): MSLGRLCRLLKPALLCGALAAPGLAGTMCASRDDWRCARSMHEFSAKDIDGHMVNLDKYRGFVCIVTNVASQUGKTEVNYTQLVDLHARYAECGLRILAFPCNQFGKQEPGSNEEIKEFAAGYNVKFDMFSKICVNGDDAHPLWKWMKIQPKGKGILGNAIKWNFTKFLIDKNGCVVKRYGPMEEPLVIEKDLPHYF
Chain of Tyrosine-protein kinase Yes (Homo sapiens) (P07947 whole entry, looked up): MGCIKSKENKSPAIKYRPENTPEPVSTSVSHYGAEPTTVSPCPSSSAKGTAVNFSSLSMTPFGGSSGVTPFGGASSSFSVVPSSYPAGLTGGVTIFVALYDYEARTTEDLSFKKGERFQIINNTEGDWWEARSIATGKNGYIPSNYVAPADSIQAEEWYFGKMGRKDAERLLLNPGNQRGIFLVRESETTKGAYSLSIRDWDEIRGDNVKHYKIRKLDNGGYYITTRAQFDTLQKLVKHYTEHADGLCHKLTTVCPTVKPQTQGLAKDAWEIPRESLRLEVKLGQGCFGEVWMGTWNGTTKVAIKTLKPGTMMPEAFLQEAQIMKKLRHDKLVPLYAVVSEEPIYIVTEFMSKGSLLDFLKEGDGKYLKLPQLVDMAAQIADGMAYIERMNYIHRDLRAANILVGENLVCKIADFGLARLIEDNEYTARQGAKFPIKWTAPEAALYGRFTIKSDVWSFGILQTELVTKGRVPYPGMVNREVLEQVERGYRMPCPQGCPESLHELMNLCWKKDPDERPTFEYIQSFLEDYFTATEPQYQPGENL
Chain of Phenylethanolamine N-methyltransferase (Homo sapiens) (P11086 whole entry, looked up): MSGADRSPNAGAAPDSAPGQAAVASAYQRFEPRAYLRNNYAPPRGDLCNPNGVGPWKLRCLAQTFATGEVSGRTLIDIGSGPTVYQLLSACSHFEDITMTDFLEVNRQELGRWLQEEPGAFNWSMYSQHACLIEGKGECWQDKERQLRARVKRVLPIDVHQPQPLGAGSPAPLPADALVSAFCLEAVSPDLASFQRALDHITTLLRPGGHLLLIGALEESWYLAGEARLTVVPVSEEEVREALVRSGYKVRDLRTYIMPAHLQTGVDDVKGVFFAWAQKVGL

As for `COc1ccc(/C=C\c2cc(OC)c(OC)c(OC)c2)cc1O`, the Potency is 0.0105 µM (active) in assay [1], 0.0093 µM (active) in assay [2] and 0.0078 µM (active) in assay [5]. In addition, the Potency entry in assay [3] and in assay [4] was “inactive” throughout. In addition, the values for the Z-AUC in [5] (setting [12]) and in [5] (measured here: PEO4 Z-AUC) were -1.52 and -1.81, respectively.
For `CCCCOc1ccc(CC/C=C2\SC(=O)N(CCN)C2=O)cc1`, the Potency is 9.2 µM (active) in assay [1] and 8.2 µM (active) in assay [2].
On to `COc1ccc(S(=O)(=O)N(C(C)=O)c2ccccc2/C=C/c2cc[n+]([O-])cc2)cc1`, for which the Potency in [1] and in assay [2] was 1.05 µM (active) each time. In addition, the Potency result in [3] is “inactive”.
Consider `Nc1nonc1-c1nc2cnccc2n1C1CCCCC1`, for which the outcome in assay [6] and in [7] was “inactive” throughout. In addition, the figures for the Potency in [1], in assay [2] and in [9] were 5.17 µM (active), 2.91 µM (active) and 27.1 µM (active), respectively. In addition, the activity in assay [8] is -23.3%; in assay [10], -44.1%; in [11], -20.9%. Further, in [3], the Potency entry was “inactive”.
For `C=CC(=O)Nc1cccc(Oc2nc(Nc3ccc(N4CCN(C)CC4)cc3)nc3ccsc23)c1`, the Potency in [1] and in assay [2] was 3.32 µM (active) throughout. Besides, the Potency result in [3] and in assay [4] was “inactive” each time.
As for `O=C(Nc1ncc(SCCN2CCCC2)s1)[C@]1(c2ccc(S(=O)(=O)C3CC3)cc2)C[C@H]1C1CCCCC1`, the results for the Potency in [1] and in assay [2] were 10.5 µM (active) and 8.33 µM (active), respectively. For the same molecule, the Potency entry in assay [3] and in assay [4] was “inactive” in each case. Also, the Z-AUC was 0.2 (inactive) in assay [5], -0.0651 in assay [5] (setting [12]) and 0.2 in assay [5] (measured here: PEO4 Z-AUC).
Turning to `C/C(=C\c1csc(C)n1)[C@@H]1C[C@@H]2O[C@]2(C)CCC[C@H](C)[C@H](O)[C@@H](C)C(=O)C(C)(C)[C@@H](O)CC(=O)N1`, the Potency in assay [1] is 0.934 µM (active); in [2] it was 0.742 µM (active). For the same molecule, the Potency entry in assay [3] and in assay [4] was “inactive” throughout. The Z-AUC was -0.955 (inactive) in assay [5], -1.61 in [5] (setting [12]) and -1.78 in assay [5] (measured here: PEO4 Z-AUC).
As for `CC(C)(C)C[C@H]1N[C@@H](C(=O)NC2CCC(O)CC2)[C@H](c2cccc(Cl)c2F)[C@@]12C(=O)Nc1cc(Cl)ccc12` (stereo partly specified), the results for the Potency in assay [1] and in assay [2] were 1.48 µM (active) and 0.468 µM (active), respectively. Also, the Potency result in assay [3] and in assay [4] was “inactive” each time. Further, the Z-AUC was -0.139 (inactive) in assay [5], 0.559 in assay [5] (setting [12]) and 0.282 in assay [5] (measured here: PEO4 Z-AUC).
Turning to `C=C1[C@H](OC(=O)/C=C(\C)CC)C[C@@H](C(C)C)[C@@H]2[C@H]([C@@H](C)OC(C)=O)C(=O)C[C@@H]12`, the Potency entry in assay [1], in assay [2], in assay [3] and in assay [4] was “inactive” each time. The Z-AUC is 1.28 (inactive) in [5], 0.917 in assay [5] (setting [12]) and 1.09 in assay [5] (measured here: PEO4 Z-AUC).
As for `C[C@]1(C(=O)N(CCCC(=O)O)Cc2cccc(Cl)c2)CCN1C(=O)c1csc2ccccc12`, the Potency result in [1], in assay [2], in assay [3] and in [4] was “inactive” each time. Besides, the Z-AUC was 0.897 (inactive) in [5], 0.571 in assay [5] (setting [12]) and 0.835 in [5] (measured here: PEO4 Z-AUC).
On to `CCC(=O)NC[C@H](Cc1ccc(OCCc2nc(-c3ccccc3)oc2C)cc1)N/C(C)=C\C(=O)c1ccc(C(F)(F)F)cc1`, for which the Potency entry in [1], in [2], in assay [3] and in assay [4] was “inactive” each time. The Z-AUC in assay [5] is 0.763 (inactive); in assay [5] (setting [12]), 0.398; in assay [5] (measured here: PEO4 Z-AUC), 0.423.
Regarding `C=CC(=O)Nc1ccc(F)c(-c2ncnc3[nH]cc(C(=O)OCC)c23)c1`, the Potency was 16.6 µM (active) in assay [1] and 14.8 µM (active) in [2]. Moreover, the Potency result in assay [3] and in assay [4] was “inactive” in each case. The Z-AUC is 0.543 (inactive) in assay [5], 0.95 in assay [5] (setting [12]) and 0.747 in [5] (measured here: PEO4 Z-AUC).
Take `CC[C@H](C)[C@@H]([C@@H](CC(=O)N1CCC[C@H]1[C@H](OC)[C@@H](C)C(=O)N[C@@H](Cc1ccccc1)c1nccs1)OC)N(C)C(=O)[C@@H](NC(=O)[C@H](C(C)C)N(C)C)C(C)C`: the Potency result in assay [1], in assay [2], in [3] and in assay [4] was “inactive” in each case. Also, the Potency in [5] is 27.5 µM (active). Besides, the Z-AUC is -3.14 in assay [5] (setting [12]) and -2.96 in assay [5] (measured here: PEO4 Z-AUC).
As for `Cc1ncc(NC(=O)c2cccc(C(F)(F)F)c2)cc1-c1cnc(OC2CCOCC2)c(N2CCOCC2)c1`, the Potency in assay [1] was 18.6 µM (active); in [2], 16.6 µM (active). The Potency entry in assay [3] and in [4] was “inactive” each time. Besides, the Z-AUC in assay [5] was -1.52 (inactive); in assay [5] (setting [12]), -1.38; in [5] (measured here: PEO4 Z-AUC) it was -1.33.
Turning to `Cc1cc(OCCCc2c3n(c4c(-c5c(C)nn(C)c5C)c(Cl)ccc24)[C@H](C)CN(c2cn(C)c4ccc(C(=O)O)cc24)C3=O)cc(C)c1Cl`, the Potency is 4.68 µM (active) in [1], 2.09 µM (active) in assay [2] and 3.21 µM (active) in [4]. In assay [3], the Potency result is “inactive”. In addition, the results for the Z-AUC in assay [5], in assay [5] (setting [12]) and in [5] (measured here: PEO4 Z-AUC) were 1.46 (inactive), 0.906 and 1.25, respectively.
In the case of `CCNCCc1ccc(CN(CC)c2cc(OC)ccc2[C@@H]2CCc3cc(O)ccc3C2)cc1`, the Potency in assay [1] was 6.61 µM (active); in [2] it was 7.42 µM (active). Besides, the Potency result in assay [3] and in [4] was “inactive” throughout. Also, the results for the Z-AUC in assay [5], in assay [5] (setting [12]) and in assay [5] (measured here: PEO4 Z-AUC) were -0.771 (inactive), -0.865 and -1.44, respectively.
On to `[O-][n+]1cccc(-c2nc3c(Cl)cccc3cc2[C@@H](Nc2ncnc3cccnc23)C(F)(F)F)c1`, for which the results for the Potency in assay [1] and in assay [2] were 0.263 µM (active) and 0.468 µM (active), respectively. Also, the Potency result in assay [3] and in [4] was “inactive” each time. The Z-AUC in [5] is -0.846 (inactive); in [5] (setting [12]), 0.42; in assay [5] (measured here: PEO4 Z-AUC), 0.695.
Turning to `COc1ccc(S(=O)(=O)N2CCc3cccc(-c4ccncc4)c32)cc1`, the Potency is 0.833 µM (active) in assay [1] and 0.934 µM (active) in assay [2]. For the same molecule, the Potency entry in assay [3] and in assay [4] was “inactive” throughout. Further, the results for the Z-AUC in [5], in assay [5] (setting [12]) and in [5] (measured here: PEO4 Z-AUC) were -1.73 (inactive), -1.49 and -1.55, respectively.
